Source: PubChem (National Center for Advancing Translational Sciences (NCATS))
12-LOX inh = inhibitors of human 12S-lipoxygenase ALOX12; actives 1.1% (n = 580,000); purified 12hLO, xylenol orange hydroperoxide absorbance; Potency, µM (doses to about 108 µM), usual class: inhibitors; AID 1671190
Target sequence (P18054 whole entry, looked up): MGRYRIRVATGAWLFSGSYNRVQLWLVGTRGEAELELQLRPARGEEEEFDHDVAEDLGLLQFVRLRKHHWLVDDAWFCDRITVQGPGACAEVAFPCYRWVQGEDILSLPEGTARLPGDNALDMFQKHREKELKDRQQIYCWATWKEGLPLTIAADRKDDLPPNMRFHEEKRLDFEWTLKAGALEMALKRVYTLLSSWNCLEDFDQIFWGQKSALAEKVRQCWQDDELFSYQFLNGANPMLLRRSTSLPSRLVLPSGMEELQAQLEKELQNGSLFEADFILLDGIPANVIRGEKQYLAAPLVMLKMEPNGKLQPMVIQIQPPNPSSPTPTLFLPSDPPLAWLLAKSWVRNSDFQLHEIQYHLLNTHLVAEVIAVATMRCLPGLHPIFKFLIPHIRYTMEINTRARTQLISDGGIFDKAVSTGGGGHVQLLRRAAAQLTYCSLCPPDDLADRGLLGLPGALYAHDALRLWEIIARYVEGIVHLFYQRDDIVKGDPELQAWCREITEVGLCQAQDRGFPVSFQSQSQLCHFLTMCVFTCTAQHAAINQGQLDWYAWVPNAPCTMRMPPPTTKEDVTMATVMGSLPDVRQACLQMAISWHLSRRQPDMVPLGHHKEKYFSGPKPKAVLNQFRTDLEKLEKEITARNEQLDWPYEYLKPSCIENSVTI
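Purified human 12hLO at 150 nM in 25 mM Hepes, 0.01% Triton X-100, pH 7.0, preincubated 15 min at room temperature with compound. Reaction started with 40 uM arachidonic acid, 30 min at room temperature. Hydroperoxide measured by Fe-xylenol orange, 573/405 nm absorbance ratio.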
TDP1 cell noCPT = qHTS for Inhibitors of human tyrosyl-DNA phosphodiesterase 1 (TDP1): qHTS in cells in absence of CPT; actives 15% (n = 420,000); DT40 Tdp1-/- hTDP1 cells, no CPT, ATP luminescence, 48 h; Potency, µM (highest dose often 46.2 µM), usual class: inhibitors; note: nearly all actives have a fitted effect of over 55% in size
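Growth of hTDP1-complemented DT40 Tdp1-knockout cells is measured by ATP luminescence after at least 48 hr compound exposure at 37 °C, with DMSO substituting for the 20 nM CPT used in the parallel screen.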
HT1080 IDH1KD tx = HT-1080 IDH1 knockdown cell toxicity (counter line). HT-1080 IDH1 knockdown viability, ATP luminescence, 48 h. Potency, µM (titrated, usually from 46.1 µM), hits mostly cytotoxic. actives 2% (n = 360,000)
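Using the IDH1-knockdown HT-1080 line run in the same batch and compound series as the NT line, viability after 48 h at 37 °C was determined by CellTiter-Glo luminescence and expressed as % activity.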
HT1080-NT tox = kills 2HG-producing HT-1080-NT fibrosarcoma cells; HT-1080-NT fibrosarcoma viability, CellTiter-Glo ATP luminescence, 48 h; Potency, µM (top dose mostly 46.1 µM), most hits filed as cytotoxic; actives 1.6% (n = 360,000); AID 686970;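 note: NT is the 2HG producing partner of a matched IDH1 knockdown line; nearly all actives have a fitted effect of over 55% in size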
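A 48-hour cytotoxicity screen used HT-1080-NT cells plated 2 hours before compound delivery. ATP-based CellTiter-Glo luminescence measured viability, normalized to DMSO and no-cell controls.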
TDP1 cell CPT = DT40-hTDP1 cell growth loss with CPT; chicken DT40 Tdp1-/-;hTDP1 cells + 20 nM CPT, ATP luminescence, 48 h; Potency, µM (titrated, usually from 46.2 µM), actives largely listed as inhibitors; actives 12% (n = 420,000); AID 686979; note: nearly all actives have a fitted effect of over 55% in size
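Cell growth measured by CellTiter-Glo luminescence after a minimum 48 h, 37 C compound exposure with 20 nM CPT in Tdp1-knockout DT40 cells stably expressing hTDP1, seeded 400/well; qHTS titration format.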
IL1B secr inh = blocks inflammasome-driven IL-1 beta release; THP-1 LPS/ATP IL-1B secretion, AlphaLISA, 16 h; stronger effect = lower value; activity change, % at 57.5 µM; actives 4.7% (n = 360,000); in the data active = activity change below about -50%; inconclusive = mostly about -30% to -49%
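Secreted IL-1B measured by AlphaLISA bead assay after 16 h compound exposure of THP-1 cells; compounds (final up to 57.5 uM) added 1 h before LPS (250 ng/mL) and ATP (1.25 mM) stimulation; lower signal means less secretion.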
Numbers stand for hits; [ ] = another dose, or the depositor's remark. The sample as a whole holds a higher share of hits than the screen did. Unless noted, calls come from the whole dose curve; as a rule, active = well fitted curve in the direction sought with a large enough effect; inconclusive = small, poorly fitted or top-dose-only effect, or another doubt; inactive = no such curve, though single readings can be large; an effect the other way counts as inactive or inconclusive.

Screening COc1ccc(C2CC(c3ccccc3)=NN2C(=O)CN2CCN(Cc3ccccc3)CC2)cc1 (stereo unspecified) returned 12-LOX inh inactive, TDP1 cell noCPT 26µM, HT1080 IDH1KD tx inactive, HT1080-NT tox inactive, TDP1 cell CPT inconclusive and IL1B secr inh -66.
Screening O=C(CC1CCCCC1)Nc1ccc(-c2ccc3nncn3n2)cc1 returned 12-LOX inh inactive, TDP1 cell noCPT 18.4µM, HT1080 IDH1KD tx inconclusive, HT1080-NT tox inconclusive, TDP1 cell CPT inconclusive and IL1B secr inh inactive.
`CCCC(=O)Nc1ccc(S(=O)(=O)Nc2nccs2)cc1` gave 12-LOX inh inactive, TDP1 cell noCPT inactive, HT1080 IDH1KD tx inactive, HT1080-NT tox inactive, TDP1 cell CPT inactive and IL1B secr inh inactive.
`CCOc1ccccc1C1NC(=O)NC(C)=C1C(=O)OC1CCCCC1` (stereo unspecified) gave 12-LOX inh inactive, TDP1 cell noCPT inconclusive, HT1080 IDH1KD tx inactive[9.24 µM], HT1080-NT tox inactive, TDP1 cell CPT inconclusive and IL1B secr inh -68.
Screening C[C@H]1CCCCO[C@H](CN(C)Cc2ccncc2)[C@@H](C)CN([C@@H](C)CO)C(=O)c2cc(NS(=O)(=O)c3ccccc3)ccc2O1 returned 12-LOX inh inactive, TDP1 cell noCPT inconclusive, HT1080 IDH1KD tx inactive, HT1080-NT tox inactive, TDP1 cell CPT inactive and IL1B secr inh inactive.
Screening Cc1cccc(-n2ccc(=O)c(C(=O)Nc3ccc(S(=O)(=O)Nc4nccc(C)n4)cc3)n2)c1 returned 12-LOX inh inactive, TDP1 cell noCPT inactive, HT1080 IDH1KD tx inactive, HT1080-NT tox inactive, TDP1 cell CPT inactive and IL1B secr inh inactive.
For COc1ccc(F)cc1C(=O)COC(=O)C1(c2ccc(Cl)cc2)CC1 the results were 12-LOX inh inactive.
`Cn1c(=O)c2cc(NC(=O)NCCc3ccccc3)ccc2n1Cc1ccccc1` gave 12-LOX inh inactive, TDP1 cell noCPT inconclusive, HT1080 IDH1KD tx inactive, HT1080-NT tox inactive, TDP1 cell CPT inactive and IL1B secr inh inactive.
`COc1cc2c(cc1OC)CN(C(=O)CSc1nc(C)cc(C)c1C#N)CC2` gave 12-LOX inh inactive, TDP1 cell noCPT 20.6µM, HT1080 IDH1KD tx inactive, HT1080-NT tox inactive, TDP1 cell CPT 23.1µM and IL1B secr inh inconclusive.
`O=C(NCCC1=CCCCC1)c1c(O)nc2ccccn2c1=O` gave 12-LOX inh inactive, TDP1 cell noCPT 14.6µM, HT1080 IDH1KD tx inactive, HT1080-NT tox inconclusive, TDP1 cell CPT 11.6µM and IL1B secr inh inactive.
`Cc1ccccc1OCC(=O)N/N=C/c1cccc(Oc2ccc([N+](=O)[O-])cc2[N+](=O)[O-])c1` gave 12-LOX inh inactive, TDP1 cell noCPT 20.6µM, HT1080 IDH1KD tx inactive, HT1080-NT tox inactive, TDP1 cell CPT 14.6µM and IL1B secr inh -96.4.
Screening CC(=O)c1cc2c(cc1NC(=O)CSc1nc3ccc(C)cc3[nH]1)OCO2 returned 12-LOX inh inactive, TDP1 cell noCPT inconclusive, HT1080 IDH1KD tx inactive, HT1080-NT tox inactive, TDP1 cell CPT inactive and IL1B secr inh -74.2.
CN(Cc1ccccc1)C(=O)c1ccc(NC(=O)Cc2cccc(NC(=O)C3CCN(C(=O)C4CCCCC4)CC3)c2)cc1 was read as 12-LOX inh inactive, TDP1 cell noCPT inconclusive, HT1080 IDH1KD tx inactive, HT1080-NT tox inactive, TDP1 cell CPT inconclusive and IL1B secr inh inactive.
For CCOc1ccccc1NC(=O)CN1CCN(Cc2ccccc2)CC1 the results were 12-LOX inh inactive, TDP1 cell noCPT inactive, HT1080 IDH1KD tx inactive, HT1080-NT tox inactive, TDP1 cell CPT inactive and IL1B secr inh inactive.
`O=C(Nc1cccc(F)c1)C1CC2CCCC(C1)C2=O` (stereo unspecified) gave 12-LOX inh inactive.
Cc1ccc(C(=O)N(CCN(C)C)CC(=O)OC(C)(C)C)cc1F was read as 12-LOX inh inactive.
Screening CCCCCCn1c(N2CCCC2)nc2c1c(=O)n(C)c(=O)n2C returned 12-LOX inh inactive, TDP1 cell noCPT 18.4µM, HT1080 IDH1KD tx inactive, HT1080-NT tox inactive, TDP1 cell CPT inconclusive and IL1B secr inh inactive.
CCCc1cnc2c(c1SCc1ccc(C(F)(F)F)cc1)c(=O)n(C)c(=O)n2C was read as 12-LOX inh inactive, TDP1 cell noCPT 20.6µM and TDP1 cell CPT inconclusive.
Screening O=C1CC(c2ccccc2)N(C(=O)CNC(=O)c2ccc(Cn3ccnc3)o2)CCCCCN1 (stereo unspecified) returned 12-LOX inh inactive.
Screening CCOC(=O)C1CCN(c2ncnc3cc(OC)c(OC)cc23)CC1 returned 12-LOX inh inactive, TDP1 cell noCPT 21µM, HT1080 IDH1KD tx inactive, HT1080-NT tox inactive, TDP1 cell CPT inconclusive and IL1B secr inh inactive.
For CCCn1c(=O)c(C(=O)OCC)c(O)c2cc(Br)ccc21 the results were 12-LOX inh inactive, TDP1 cell noCPT inactive, HT1080 IDH1KD tx inactive, HT1080-NT tox inactive, TDP1 cell CPT inactive and IL1B secr inh inactive.
`CN1[C@@H](CCC(=O)NCc2ccco2)CNC(=O)[C@@H]2[C@H]1CCN2Cc1ccc(C(=O)O)cc1` gave 12-LOX inh inactive.
For COc1ccc(/C=C/C(=O)c2ccc(OC)cc2OC)cc1 the results were 12-LOX inh inactive, TDP1 cell noCPT inconclusive, HT1080 IDH1KD tx inactive, HT1080-NT tox inactive, TDP1 cell CPT inconclusive and IL1B secr inh -104.9.
`O=C(CCN1C(=O)C2C3C=CC(C4CC34)C2C1=O)Oc1cccc2cccnc12` (stereo unspecified) gave 12-LOX inh inactive, TDP1 cell noCPT 3.3µM, HT1080 IDH1KD tx 1.3µM, HT1080-NT tox 2µM, TDP1 cell CPT 5.2µM and IL1B secr inh inactive.
Cc1ccc(C(=O)N2CCCC(C(=O)Nc3cccc(-c4ccc(F)cc4)c3)C2)cn1 (stereo unspecified) was read as 12-LOX inh inactive, TDP1 cell noCPT 8.2µM, HT1080 IDH1KD tx inactive, HT1080-NT tox inactive, TDP1 cell CPT 16.4µM and IL1B secr inh inactive.
O=C(CSc1nc(-c2ccccc2)nc2c1CCCC2)c1ccc(F)cc1 was read as 12-LOX inh inactive, TDP1 cell noCPT inactive and TDP1 cell CPT inactive.
Screening O=C(Nc1nc2ccccc2[nH]1)C1CCCC1 returned 12-LOX inh inactive, TDP1 cell noCPT inactive, HT1080 IDH1KD tx inactive, HT1080-NT tox inactive, TDP1 cell CPT inactive and IL1B secr inh inconclusive.
`Cn1c(=O)oc2cc(S(=O)(=O)NC(Cc3ccccc3)C(=O)NCc3ccccc3Cl)ccc21` (stereo unspecified) gave 12-LOX inh inconclusive, TDP1 cell noCPT inactive and TDP1 cell CPT inactive.
Screening Cn1nccc1OCc1cn2c(=O)n(C)cc(-c3cccc(OCc4ccccc4)c3)c2n1 returned 12-LOX inh inactive.
